The values that follow come from PubChem BioAssay (NCI).

Values joined by “and” are separate entries in the source; they are usually repeats but may differ in a detail not shown here. Equal values may be shown once. About 79,000 compounds went through this panel and 15% of them were active in at least one assay; those are over-represented in the sample as a whole. The source holds several records for some structures; these can differ, active in one and inactive in another. Active and inactive are the calls of the source. Cut-off read from the data, not from the text of the source: active = growth inhibition above about 70%; inactive = the rest.

Assay [1] can be described thus: NCI Yeast Anticancer Drug Screen. Data for the rad50 strain (AID 155).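 Note: 0% = growth of vehicle-only cultures of the same strain.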 The conditions noted are these: S. cerevisiae rad50 strain growth inhibition, stronger effect = higher value. The essentials:
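Inhibition values express reduced yeast growth in compound-treated cultures relative to vehicle-treated controls.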

A short description of assay [2]: NCI Yeast Anticancer Drug Screen. Data for the mec2-1 strain (AID 157). The conditions noted are these: S. cerevisiae mec2-1 strain, stronger effect = higher value. The essentials: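 Readout is yeast growth inhibition, normalised to vehicle-treated controls, in the mec2-1 strain exposed to compound.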
Assay [3] in a line: NCI Yeast Anticancer Drug Screen. Data for the sgs1 mgt1 strain (AID 161).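 Note: 0% = growth of cultures given vehicle only.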 The conditions noted are these: S. cerevisiae sgs1 mgt1 strain, stronger effect = higher value. The essentials:
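Growth of a repair-deficient yeast mutant was monitored after compound treatment and expressed as inhibition relative to vehicle-treated cultures.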

The nature of assay [4]: NCI Yeast Anticancer Drug Screen. Data for the cln2 rad14 strain (AID 165).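 Note: 0% = growth equal to vehicle treated cultures.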 The conditions noted are these: S. cerevisiae cln2 rad14 strain, stronger effect = higher value. The essentials: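 Relative to vehicle controls, growth inhibition of compound-treated cln2 rad14 yeast was recorded.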
The nature of assay [5]: NCI Yeast Anticancer Drug Screen. Data for the bub3 strain (AID 167). The settings on record: S. cerevisiae bub3 mutant strain, stronger effect = higher value. The procedure, abridged: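 Steps: expose the mutant yeast strain to compound; grow alongside vehicle-treated cultures; measure growth; express inhibition against the vehicle cultures.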
The nature of assay [6]: NCI Yeast Anticancer Drug Screen. Data for the mlh1 rad18 strain (AID 175). The conditions noted are these: S. cerevisiae mlh1 rad18 strain growth inhibition, stronger effect = higher value. The essentials: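 Test agents were incubated with a yeast strain of defined genotype (DNA damage repair defect). Inhibition of growth was derived by comparison with vehicle-exposed cultures.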

Where [7] appears, read: at 5.0 µM (retest, dose inferred, filed as 0.5).
[8] abbreviates: at 50.0 µM (retest, dose inferred, filed as 5.0).

Regarding `CCCCCCCCCCCCN1C(=O)[N+](C)(C)N=C1[O-]`, the growth inhibition in assay [1] (setting [7]) was 6% (inactive); in assay [1] (setting [8]), 41% (inactive); in assay [1] (at 50.0 µM), 98.7% (active); in assay [2] (setting [7]) it was 4% (inactive); in assay [2] (setting [8]) it was 49% (inactive); in assay [2] (at 50.0 µM) it was 99.3% (active). The growth inhibition in assay [3] (setting [7]) was 7% (inactive); in assay [3] (setting [8]), 60% (inactive); in assay [3] (at 50.0 µM), 99.1% (active); in assay [4] (setting [7]), -4% (inactive); in assay [4] (setting [8]), 21% (inactive); in assay [4] (at 50.0 µM) it was 97.5% (active). Besides, the growth inhibition in assay [5] (setting [7]) is 4% (inactive); in assay [5] (setting [8]), 34% (inactive); in assay [5] (at 50.0 µM), 98.9% (active); in assay [6] (setting [7]), 4% (inactive); in assay [6] (setting [8]), 49% (inactive); in assay [6] (at 50.0 µM) it was 99.1% (active).

With `O=C(/C=C/c1cccnc1)c1ccccc1`, the growth inhibition in assay [1] (setting [7]) was 2% (inactive); in assay [1] (setting [8]) it was 48% (inactive); in assay [1] (at 50.0 µM) it was 9.2% (inactive) and 25.8% (inactive); in assay [2] (setting [7]), 0% (inactive); in assay [2] (setting [8]) it was 67% (inactive); in assay [2] (at 50.0 µM) it was -9.2% (inactive) and 41.6% (inactive). For the same compound, the growth inhibition in assay [3] (setting [7]) was -1% (inactive); in assay [3] (setting [8]) it was 65% (inactive); in assay [3] (at 50.0 µM), -15.7% (inactive) and 61.4% (inactive); in assay [4] (setting [7]), 5% (inactive); in assay [4] (setting [8]), 14% (inactive); in assay [4] (at 50.0 µM) it was 15.1% (inactive) and 3.65% (inactive). The growth inhibition in assay [5] (setting [7]) was 0% (inactive); in assay [5] (setting [8]), 40% (inactive); in assay [5] (at 50.0 µM), -10% (inactive) and 25.5% (inactive); in assay [6] (setting [7]), 4% (inactive); in assay [6] (setting [8]) it was 36% (inactive); in assay [6] (at 50.0 µM) it was -21.9% (inactive) and 69.2% (inactive).

`CCC1CCCC(=O)C1` (stereo not given): the growth inhibition was 2% (inactive) in assay [1] (setting [7]); 2% (inactive) in assay [1] (setting [8]); 89.2% (active) in assay [1] (at 50.0 µM); -1% (inactive) in assay [2] (setting [7]); -5% (inactive) in assay [2] (setting [8]); 53.6% (inactive) in assay [2] (at 50.0 µM). In addition, the growth inhibition in assay [3] (setting [7]) is 0% (inactive); in assay [3] (setting [8]), -1% (inactive); in assay [3] (at 50.0 µM) it was 14.1% (inactive); in assay [4] (setting [7]) it was 3% (inactive); in assay [4] (setting [8]), 1% (inactive); in assay [4] (at 50.0 µM), 36.2% (inactive). Moreover, the growth inhibition in assay [5] (setting [7]) is 2% (inactive); in assay [5] (setting [8]), 2% (inactive); in assay [5] (at 50.0 µM), 99.4% (active); in assay [6] (setting [7]) it was -2% (inactive); in assay [6] (setting [8]), 0% (inactive); in assay [6] (at 50.0 µM), 91.8% (active).

Turning to `CCN(CC)Cc1cc2c(cc1O)CC[C@@H]1[C@@H]2CC[C@]2(C)C(=O)CC[C@@H]12`, the growth inhibition in assay [1] (setting [7]) was 39% (inactive); in assay [1] (setting [8]), 80% (active); in assay [1] (at 50.0 µM), 83.6% (active) and 25.6% (inactive); in assay [2] (setting [7]), -5% (inactive); in assay [2] (setting [8]) it was 60% (inactive); in assay [2] (at 50.0 µM), 55.8% (inactive) and 15.2% (inactive). For the same compound, the growth inhibition in assay [3] (setting [7]) was 16% (inactive); in assay [3] (setting [8]), 47% (inactive); in assay [3] (at 50.0 µM), 78.5% (active) and 22.2% (inactive); in assay [4] (setting [7]), -2% (inactive); in assay [4] (setting [8]), 11% (inactive); in assay [4] (at 50.0 µM) it was 72.5% (active) and -21.2% (inactive). The growth inhibition in assay [5] (setting [7]) was 15% (inactive); in assay [5] (setting [8]), 67% (inactive); in assay [5] (at 50.0 µM), 54% (inactive) and 56% (inactive); in assay [6] (setting [7]), 38% (inactive); in assay [6] (setting [8]), 81% (active); in assay [6] (at 50.0 µM), 71.3% (active) and 20.9% (inactive).

With `O[Si](c1ccccc1)(c1ccccc1)c1ccccc1.O[Si](c1ccccc1)(c1ccccc1)c1ccccc1.O[Si](c1ccccc1)(c1ccccc1)c1ccccc1.[O]=[V]`, the growth inhibition in assay [1] (setting [7]) is 58% (inactive); in assay [1] (setting [8]) it was 64% (inactive); in assay [1] (at 50.0 µM), 62.1% (inactive); in assay [2] (setting [7]), 37% (inactive); in assay [2] (setting [8]) it was 50% (inactive); in assay [2] (at 50.0 µM), 67% (inactive). Also, the growth inhibition in assay [3] (setting [7]) is 46% (inactive); in assay [3] (setting [8]), 58% (inactive); in assay [3] (at 50.0 µM), 70.3% (active); in assay [4] (setting [7]) it was 15% (inactive); in assay [4] (setting [8]), 31% (inactive); in assay [4] (at 50.0 µM), 27.1% (inactive). Further, the growth inhibition in assay [5] (setting [7]) was 63% (inactive); in assay [5] (setting [8]), 62% (inactive); in assay [5] (at 50.0 µM), 43.4% (inactive); in assay [6] (setting [7]) it was 53% (inactive); in assay [6] (setting [8]) it was 58% (inactive); in assay [6] (at 50.0 µM), 72.6% (active).
